{"source": "PubChem BioAssay AID430", "about": "(Sanford-Burnham Center for Chemical Genomics, 2006)", "note": "The whole screen tested about 63,000 compounds, of which about 1,100 (1.7%) were called active. No stated cut-off is given here; in the data, active means cytotoxicity above about 50%; inactive means the rest. The full list was thinned out, with actives kept by preference. Entries with a potency or affinity are not part of this list."}
{"assay": "cytotoxicity in HPDE-C7 cells, cell-based, fluorescence, HTS (AID 430);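 further: cells exposed to compound for 48 hours before viability readout; 0% = vehicle and 100% = reference cytotoxic drug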", "settings": "HPDE-C7 pancreatic duct cells viability, at 10 µM, hits give high values"}
{"smiles": "C=CCn1c(SCC(=O)N2CCN(C(=O)c3ccco3)CC2)nc2sc(CC)cc2c1=O", "cytotoxicity": "-4.1% (inactive)"}
{"smiles": "CCCc1cc(C(=O)NC2CCCC2)no1", "cytotoxicity": "-4.5% (inactive)"}
{"smiles": "Cc1ccc2c(c1)C(c1ccc(F)cc1)N(C(=O)C1CC1)CC(=O)N2", "note": "(stereo unspecified)", "cytotoxicity": "-2% (inactive)"}
{"smiles": "O=C(Cc1ccc(Cl)cc1)Nc1ccccc1CO", "cytotoxicity": "-8.9% (inactive)"}
{"smiles": "CCOc1ccc(C2CC(=O)c3c([nH]c(C(=O)OC)c3C)C2)cc1OC", "note": "(stereo unspecified)", "cytotoxicity": "2.6% (inactive)"}
{"smiles": "O=C(c1cccs1)N1CCC(c2ccccc2)C1", "note": "(stereo unspecified)", "cytotoxicity": "5.4% (inactive)"}
{"smiles": "CCOC(=O)CNC(=O)CSc1nc2cccnc2n1C", "cytotoxicity": "-7.9% (inactive)"}
{"smiles": "Cc1cc(C)c2nc(C(F)(F)F)nc(N3CCN(C(=O)c4ccco4)CC3)c2c1", "cytotoxicity": "3.3% (inactive)"}
{"smiles": "Cc1ccc(-c2cc(-c3ccc(Cl)cc3)c(C#N)c(N)n2)o1", "cytotoxicity": "64.4% (active)"}
{"smiles": "O=C(Cn1c(=O)n2ncnc2c2c3c(sc21)CCCC3)c1ccccc1", "cytotoxicity": "-18.5% (inactive)"}
{"smiles": "CCOC(=O)c1ccc(NC(=O)CN2CCc3ccccc3C2)cc1", "cytotoxicity": "57.6% (active)"}
{"smiles": "CCOC(=O)c1c(C)oc2c1cc(O)c1ccccc12", "cytotoxicity": "15.4% (inactive)"}
{"smiles": "O=C(CCc1ccccc1)Nc1nnc(-c2cccs2)o1", "cytotoxicity": "-3% (inactive)"}
{"smiles": "COc1ccc2c(c1)Sc1ccccc1N2CCN(C)C", "cytotoxicity": "12.2% (inactive)"}
{"smiles": "Cn1c(C(=O)NC2CCCC2)cc2c(=O)n(C)c3ccccc3c21", "cytotoxicity": "3.5% (inactive)"}
{"smiles": "O=C(O)CN1CCN(Cc2ccc(F)cc2Cl)C1=O", "cytotoxicity": "-10.1% (inactive)"}
{"smiles": "CCOC(=O)N1CCN(CC(=O)Nc2c(C(=O)OC)[nH]c3cccc(Cl)c23)CC1", "cytotoxicity": "-17.3% (inactive)"}
{"smiles": "COc1ccc(CNC(=O)C2CC(c3cccc(OC)c3)=NO2)cc1", "note": "(stereo unspecified)", "cytotoxicity": "36% (inactive)"}
{"smiles": "COc1ccc(/C=N/n2cc(-c3ccccc3)nc2N)cc1", "cytotoxicity": "65.5% (active)"}
{"smiles": "CCOc1cc(Br)c(C(=O)O)cc1OCC", "cytotoxicity": "-2.5% (inactive)"}
{"smiles": "Cc1ccccc1N(C)S(=O)(=O)c1ccc2[nH]cc(C(=O)NCC3CCCO3)c(=O)c2c1", "note": "(stereo unspecified)", "cytotoxicity": "-13.7% (inactive)"}
{"smiles": "O=C1C=C(O)CC(c2ccc(Cl)cc2)C1", "note": "(stereo unspecified)", "cytotoxicity": "31.1% (inactive)"}
{"smiles": "O=C(COC(=O)C1c2ccccc2Oc2ccccc21)NC1CCS(=O)(=O)C1", "note": "(stereo unspecified)", "cytotoxicity": "-3.2% (inactive)"}
{"smiles": "CN(C)S(=O)(=O)n1cnc(-c2ccccc2)c1-c1ccccc1", "cytotoxicity": "-7.9% (inactive)"}
{"smiles": "CC(=O)/C=C(/C)NC(Cc1c[nH]c2ccccc12)C(=O)O", "note": "(stereo unspecified)", "cytotoxicity": "2.1% (inactive)"}
{"smiles": "Cc1nn(Cc2ccccc2)c(C)c1C(=O)Nc1ccc(N2CCOCC2)cc1", "cytotoxicity": "6.2% (inactive)"}
{"smiles": "O=C1CC(O)(C(F)F)Oc2ccc3ccccc3c21", "note": "(stereo unspecified)", "cytotoxicity": "-12.2% (inactive)"}
{"smiles": "Cc1cccc(NC(=O)c2cc3c(n(-c4ccccc4)c2=O)CCCC3=O)n1", "cytotoxicity": "9.4% (inactive)"}
{"smiles": "Cc1c(-c2ccccc2)nc(N)c(C#N)c1-c1ccco1", "cytotoxicity": "-4.2% (inactive)"}
{"smiles": "CCOC(=O)C1CCN(C(=O)CSc2n[nH]c(=O)[nH]c2=O)CC1", "cytotoxicity": "9.8% (inactive)"}
{"smiles": "COc1cccc(N2CCN(C(=O)CCn3c(=S)[nH]c4cc5c(cc4c3=O)OCO5)CC2)c1", "cytotoxicity": "-14.3% (inactive)"}
{"smiles": "Oc1c(CN2CCN(c3ccccn3)CC2)cc(Cl)c2cccnc12", "cytotoxicity": "27.5% (inactive)"}
{"smiles": "COc1ccc(-c2oc3ncn4nc(COc5ccccc5)nc4c3c2-c2ccc(OC)cc2)cc1", "cytotoxicity": "54.9% (active)"}
{"smiles": "COc1ccccc1C1c2c(oc3ccc(Cl)cc3c2=O)C(=O)N1c1cc(C)on1", "note": "(stereo unspecified)", "cytotoxicity": "-14.3% (inactive)"}
{"smiles": "O=C(Oc1ccc(Cl)c2cccnc12)N1CCOCC1", "cytotoxicity": "10.3% (inactive)"}
{"smiles": "O=C1NC2(CCCC2)N=C1c1ccc(Cl)cc1", "cytotoxicity": "-2.7% (inactive)"}
{"smiles": "CC(C)c1nnc(NC(=O)Cc2cccs2)s1", "cytotoxicity": "1.9% (inactive)"}
{"smiles": "CCOCCCNC(=O)C(Cc1ccccc1)NC(=O)c1ccco1", "note": "(stereo unspecified)", "cytotoxicity": "-8.1% (inactive)"}
{"smiles": "COc1cccc(OCCn2c(C)c(/C=N/n3cnnc3)c3ccccc32)c1", "cytotoxicity": "75.8% (active)"}
{"smiles": "S=C(N=Nc1ccccc1)NNc1ccccc1", "cytotoxicity": "58.8% (active)"}
{"smiles": "COc1ccc(NS(=O)(=O)c2ccc(C)c(C(=O)O)c2)cc1", "cytotoxicity": "5% (inactive)"}
{"smiles": "O=C1Cc2ccccc2N1c1ccccc1", "cytotoxicity": "-6.3% (inactive)"}
{"smiles": "Cc1nc2ccccc2c2oc(C(=O)N3CCc4ccccc43)cc12", "cytotoxicity": "0.3% (inactive)"}
{"smiles": "Cc1cccnc1NCC(O)COc1ccccc1", "note": "(stereo unspecified)", "cytotoxicity": "-2.3% (inactive)"}
{"smiles": "Cc1cc(NC(=O)CSc2nnc3c(C)cc4c(C)ccc(C)c4n23)no1", "cytotoxicity": "64.6% (active)"}
{"smiles": "CCOC(=O)c1sc(NC(=O)c2c(C)nn(Cc3ccccc3)c2C)cc1C", "cytotoxicity": "72.7% (active)"}
{"smiles": "O=C(c1ccccc1)c1coc2ccc(O)c(Cl)c12", "cytotoxicity": "-4.8% (inactive)"}
{"smiles": "CCN1CCN(C(c2cccs2)C(C)NC(=O)c2ccccc2)CC1", "note": "(stereo unspecified)", "cytotoxicity": "2.9% (inactive)"}
{"smiles": "Cc1noc(C)c1CSCC(=O)OCC(=O)Nc1sccc1C#N", "cytotoxicity": "6.1% (inactive)"}
{"smiles": "COc1ccc(-c2noc(COc3ccc(C)c(C)c3)n2)cc1OC", "cytotoxicity": "3.4% (inactive)"}
{"smiles": "FC(F)(F)c1cccnc1N1CCN(c2ncnc3nc[nH]c23)CC1", "cytotoxicity": "-5.7% (inactive)"}
{"smiles": "Cn1nccc1C(=O)NCCN1C(=O)OC(C)(C)C1(C)O", "note": "(stereo unspecified)", "cytotoxicity": "-1.1% (inactive)"}
{"smiles": "Cc1ccccc1-c1cc(-c2ccccc2O)n[nH]1", "cytotoxicity": "25.4% (inactive)"}
{"smiles": "CCOC(=O)CCn1c(CC(=O)OCC)nc2ccccc21", "cytotoxicity": "-8.6% (inactive)"}
{"smiles": "CCc1ccccc1NC(=O)CCc1nc(-c2ccc(C)cc2)no1", "cytotoxicity": "-5.6% (inactive)"}
{"smiles": "CCOC(=O)c1c(CN2CCN(C)CC2)n(C)c2cc(Br)c(OC)cc12", "cytotoxicity": "-10.2% (inactive)"}
{"smiles": "CN(CCOC(=O)c1ccc2c(c1)OCCO2)Cc1ccccc1", "cytotoxicity": "-14% (inactive)"}
{"smiles": "COc1ccc(NC(=O)CSc2nnc(-c3ccco3)n2C)cc1", "cytotoxicity": "-10.6% (inactive)"}
{"smiles": "O=C(c1cccc(OC(F)F)c1)N1CCN(c2ncccn2)CC1", "cytotoxicity": "-14.1% (inactive)"}
{"smiles": "Cn1c(C(=O)N2CCN(c3ccc(Cl)cc3)CC2)cc2c(=O)n(C)c3ccccc3c21", "cytotoxicity": "6.6% (inactive)"}
{"smiles": "COc1cc(-c2csc(N3CCOCC3)n2)cc(OC)c1OC", "cytotoxicity": "4.3% (inactive)"}
{"smiles": "Cc1cc(C)nc(Nc2n[nH]c(-c3ccccc3Br)n2)n1", "cytotoxicity": "-1.8% (inactive)"}
{"smiles": "Cc1[nH]n2c(=O)cc(C(C)(C)C)nc2c1-c1ccccc1", "cytotoxicity": "76.6% (active)"}
{"smiles": "CCOC(=O)c1c(NC(=O)c2cccs2)sc(C)c1CC", "cytotoxicity": "-2.4% (inactive)"}
{"smiles": "O=C(c1cc(S(=O)(=O)N2CCOCC2)ccc1F)N1CCN(Cc2ccccc2)CC1", "cytotoxicity": "-2.7% (inactive)"}
{"smiles": "OCCN(Cc1ccccc1)Cc1cccc(F)c1", "cytotoxicity": "-3.2% (inactive)"}
